Laboratory results from PubChem BioAssay.
Values without a mark were called inactive. For some of these results: Entries with a potency or affinity are not part of this list. The source made the active and inactive calls. Unless noted, no rule for the calls is given here.

Experiments:
[1] = antimalarial activity against Dd2 strain (AID 2302;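 active = growth inhibition above 50% at the single 2 µM test dose, taken to imply half-maximal potency below 2 µM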;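 also: 0% = DMSO untreated growth and 100% = chloroquine plus artemisinin killed control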); conditions: P. falciparum Dd2 in RBCs, LDH growth readout, 72 h; at 2 µM; stronger effect = higher value
[2] = human hepatoma cell viability loss – ATP luminescence, cytotoxicity control for P. falciparum antimalarial project, primary screen (AID 2303;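 active = inhibition above 50%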;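 also: 0% = DMSO wells and 100% = digitonin-killed cells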); conditions: HepG2 viability, 24-48 h, at 10 µM, stronger effect = higher value
[3] = target: L-lactate dehydrogenase (Plasmodium falciparum (isolate CDC / Honduras)) (UniProt Q27743); assay: PfLDH activity inhibition – cell lysate, 3D7 strain, counter-screen for P. falciparum growth inhibition project (AID 2304);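 also: 0% = vehicle and 100% = reference inhibitor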; conditions: P. falciparum 3D7 crude extract, LDH APAD/NBT absorbance; at 2 µM; stronger effect = higher value
Chain of L-lactate dehydrogenase (Plasmodium falciparum (isolate CDC / Honduras)) (Q27743 whole entry, looked up): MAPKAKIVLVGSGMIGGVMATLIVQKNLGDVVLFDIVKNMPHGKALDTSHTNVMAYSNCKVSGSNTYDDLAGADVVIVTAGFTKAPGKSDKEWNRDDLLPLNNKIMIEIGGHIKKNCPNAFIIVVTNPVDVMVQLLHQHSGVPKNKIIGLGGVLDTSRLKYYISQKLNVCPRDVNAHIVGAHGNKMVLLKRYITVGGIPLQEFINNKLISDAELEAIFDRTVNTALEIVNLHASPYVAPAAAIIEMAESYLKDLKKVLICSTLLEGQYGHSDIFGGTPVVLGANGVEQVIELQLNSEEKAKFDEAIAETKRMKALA

[4] = inhibition of 3D7 malaria parasite growth – strain 3D7 (AID 2306);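 also: 0% = DMSO wells and 100% = chloroquine plus artemisinin control wells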; conditions: P. falciparum 3D7 erythrocytic growth, LDH absorbance, 72 h; at 2 µM; stronger effect = higher value
[5] = target: Calcium-dependent protein kinase 1 (Plasmodium falciparum (isolate 3D7)) (UniProt P62344); assay: PfCDPK1 kinase inhibitors, biochemical, TCAMS library (AID 1159585; cut-off not given, nearly all actives have IC50 up to about 0.98 µM;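 also: inhibitors leave more ATP so luminescence rises with inhibition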); conditions: recombinant PfCDPK1, Kinase-Glo ATP depletion luminescence
Chain of Calcium-dependent protein kinase 1 (Plasmodium falciparum (isolate 3D7)) (P62344 whole entry, looked up): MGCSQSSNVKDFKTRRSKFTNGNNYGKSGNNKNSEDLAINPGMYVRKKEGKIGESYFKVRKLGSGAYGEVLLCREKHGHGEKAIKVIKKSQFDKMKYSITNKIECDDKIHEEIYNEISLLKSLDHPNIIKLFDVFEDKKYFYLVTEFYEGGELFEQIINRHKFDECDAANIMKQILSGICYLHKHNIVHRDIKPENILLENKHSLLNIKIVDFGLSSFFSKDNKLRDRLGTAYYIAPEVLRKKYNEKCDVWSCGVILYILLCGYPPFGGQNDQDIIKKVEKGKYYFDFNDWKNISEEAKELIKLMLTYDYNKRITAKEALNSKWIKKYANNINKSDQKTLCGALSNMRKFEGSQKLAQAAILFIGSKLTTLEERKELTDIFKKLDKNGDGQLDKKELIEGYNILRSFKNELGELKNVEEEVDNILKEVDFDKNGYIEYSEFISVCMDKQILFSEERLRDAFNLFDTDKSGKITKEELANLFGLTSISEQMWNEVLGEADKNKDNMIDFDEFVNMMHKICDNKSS

[6] = target: Plasmodium falciparum protein kinase 6 (PK6, PF3D7_1337100) (UniProt Q8IDW1); assay: PfPK6 kinase inhibitors, biochemical, TCAMS library (AID 1159586); conditions: recombinant PfPK6, Kinase-Glo ATP depletion luminescence
Chain of Plasmodium falciparum protein kinase 6 (PK6, PF3D7_1337100) (Q8IDW1 1-305): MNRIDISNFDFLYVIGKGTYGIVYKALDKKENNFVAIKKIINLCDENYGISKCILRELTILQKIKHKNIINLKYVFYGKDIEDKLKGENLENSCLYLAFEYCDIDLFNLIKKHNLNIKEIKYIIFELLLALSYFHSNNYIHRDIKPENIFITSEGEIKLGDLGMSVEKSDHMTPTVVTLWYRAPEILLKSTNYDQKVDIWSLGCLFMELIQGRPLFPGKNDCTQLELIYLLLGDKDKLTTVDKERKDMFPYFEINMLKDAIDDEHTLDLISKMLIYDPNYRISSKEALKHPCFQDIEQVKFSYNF

[7] = target: Protein kinase 7 (PK7), Plasmodium falciparum 3D7 (PF3D7_0213400) (UniProt Q7YTF7); assay: inhibition of Plasmodium PK7 catalytic activity – biochemical, TCAMS antimalarial set, Kinase-Glo luminescence (AID 1159587); conditions: recombinant PfPK7, Kinase-Glo ATP depletion luminescence
Chain of Protein kinase 7 (PK7), Plasmodium falciparum 3D7 (PF3D7_0213400) (Q7YTF7 1-343): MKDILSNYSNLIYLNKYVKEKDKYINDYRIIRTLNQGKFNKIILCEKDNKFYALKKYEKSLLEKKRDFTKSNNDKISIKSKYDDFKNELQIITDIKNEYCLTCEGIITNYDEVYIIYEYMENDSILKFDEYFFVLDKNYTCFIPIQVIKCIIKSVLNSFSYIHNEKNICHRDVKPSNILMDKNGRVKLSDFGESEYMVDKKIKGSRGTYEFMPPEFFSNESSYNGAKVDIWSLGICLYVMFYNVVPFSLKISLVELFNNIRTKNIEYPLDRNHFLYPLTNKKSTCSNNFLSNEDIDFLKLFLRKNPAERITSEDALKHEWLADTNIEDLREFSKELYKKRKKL

[8] = target: Calcium-dependent protein kinase 4 (Plasmodium falciparum (isolate 3D7)) (UniProt Q8IBS5); assay: PfCDPK4 kinase inhibitors, biochemical, TCAMS library (AID 1159588; cut-off not given, nearly all actives have IC50 up to about 0.91 µM); conditions: recombinant PfCDPK4, Kinase-Glo ATP depletion luminescence
Chain of Calcium-dependent protein kinase 4 (Plasmodium falciparum (isolate 3D7)) (Q8IBS5 whole entry, looked up): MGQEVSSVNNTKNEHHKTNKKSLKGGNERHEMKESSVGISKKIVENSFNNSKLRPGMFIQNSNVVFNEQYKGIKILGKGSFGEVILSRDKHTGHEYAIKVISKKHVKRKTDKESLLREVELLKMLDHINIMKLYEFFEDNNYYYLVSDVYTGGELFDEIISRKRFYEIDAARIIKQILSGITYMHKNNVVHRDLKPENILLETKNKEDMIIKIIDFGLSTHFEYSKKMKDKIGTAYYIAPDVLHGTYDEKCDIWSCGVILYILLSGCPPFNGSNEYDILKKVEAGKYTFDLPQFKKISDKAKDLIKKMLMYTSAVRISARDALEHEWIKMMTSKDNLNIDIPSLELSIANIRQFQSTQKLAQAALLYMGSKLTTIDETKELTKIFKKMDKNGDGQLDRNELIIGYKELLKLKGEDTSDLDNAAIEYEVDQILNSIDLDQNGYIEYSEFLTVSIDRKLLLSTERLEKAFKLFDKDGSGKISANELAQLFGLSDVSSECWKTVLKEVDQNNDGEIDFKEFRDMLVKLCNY

SMILES | growth inhibition [1] | inhibition [2] | inhibition [3] [%] | growth inhibition [4] | outcome [5] | outcome [6] | outcome [7] | outcome [8]
CCCCc1cc(=O)oc2cc(C)cc(OCc3ccccc3F)c12 | 78% (active) | 8% | -1 | 92% (active) | inactive | inactive | inactive | inactive
O=C(c1ccc(Br)o1)N1N=C(c2cccs2)CC1c1ccc(Br)cc1 (stereo not given) | 45% | 5% | -4 | 96% (active) | inactive | inactive | inactive | inactive
O=C(Nc1cccc(-c2cccc(-c3nc4ccc(C(F)(F)F)cc4[nH]3)c2)c1)c1ccoc1 | 61% (active) | 32% | -2 | 99% (active) | inactive | inactive | inactive | inactive
CC(=O)NCCNCc1cccc(C(=O)NCc2cccc(C(F)(F)F)c2)c1 | -2% | 1% | 1 | 95% (active) | inactive | inactive | inactive | inactive
O=C(NCc1ccc(F)cc1)c1cnc(N2CCN(c3ccncc3)CC2)c(Cl)c1 | 44% | 30% | 2 | 98% (active) | inactive | inactive | inactive | inactive
Cc1nccn1CCNC(=O)CN1CCC2(CCC1=O)CC(=O)c1ccccc1O2 (stereo not given) | 4% | -7% | 7 | 98% (active) | inactive | inactive | inactive | inactive
Cc1cc(N2CCCC2)nc(Nc2ccc(NC(=O)c3cccc(F)c3)cc2)n1 | 28% | 39% | -3 | 97% (active) | inactive | inactive | inactive | inactive
CC(C)C[C@@H](/C=N/N1CCOC1=O)NC(=O)[C@H](CC(C)C)NC(=O)c1ccc(F)cc1 | 72% (active) | 1% | -4 | 85% (active) | inactive | inactive | inactive | inactive
CN1CCC(N2CCC(Oc3cccc(C(=O)NCCCC4CCCC4)c3)CC2)CC1 | 48% | 41% | -3 | 101% (active) | inactive | inactive | inactive | inactive
COCc1nc(-c2ccccc2)nc(N2CCN(C(=O)NC(C)C)CC2)c1Cc1ccccc1F | 94% (active) | 35% | -3 | 96% (active) | inactive | inactive | inactive | inactive
Cc1cc(N[C@@H](Cc2ccccc2)C(=O)Nc2ccccc2)nc(NCCc2cccs2)n1 | 72% (active) | -1% | -1 | 100% (active) | inactive | inactive | inactive | inactive
CCOc1ccccc1CCNCC1CCN(CC2CCCCC2)CC1 | 59% (active) | 35% | -1 | 84% (active) | inactive | inactive | inactive | inactive
CC1Cc2ccccc2N1CC(=O)Nc1cc(C(F)(F)F)ccc1-n1cncn1 (stereo not given) | 97% (active) | 17% | 1 | 97% (active) | inactive | inactive | inactive | inactive
N#Cc1ccc2c(c1)CCN(CCC1CCC(NC(=O)Nc3ccnc4ccccc34)CC1)C2 (stereo not given) | 77% (active) | 38% | 2 | 104% (active) | inactive | inactive | inactive | inactive
CN1c2ccccc2Sc2cc(CNCCSCCNCc3ccc4c(c3)Sc3ccccc3N4C)ccc21 | 44% | 58% (active) | 0 | 84% (active) | inactive | inactive | inactive | inactive
CN1CCc2ccc(NC(=O)Nc3ccc(-c4ccccc4)cc3)cc2C1 | 45% | 24% | 3 | 90% (active) | inactive | inactive | inactive | inactive
CC1(C)CC(=O)c2c(O)cc(OCc3ccncc3)cc2O1 | 47% | 80% (active) | -1 | 92% (active) | inactive | inactive | inactive | inactive
COc1cccc2c(NN=Cc3ccccc3[N+](=O)[O-])cc(C)nc12 | 32% | -6% | -5 | 99% (active) | inactive | inactive | inactive | inactive
CC(C)C[C@H](NC(=O)OC(C)(C)C)C(=O)Nc1ccc(Cc2ccc(NC(=O)[C@H](CC(C)C)NC(=O)OC(C)(C)C)cc2)cc1 | 88% (active) | -5% | 0 | 94% (active) | inactive | inactive | inactive | inactive
Cc1cccc2[nH]c(-c3cccc(-c4ccc(NC(=O)C(C)CN5CCOCC5)cc4)c3)nc12 (stereo not given) | 30% | 7% | 2 | 93% (active) | inactive | inactive | inactive | inactive
